From PubChem BioAssay (NCATS) come the findings set out here.

The structures appear in SMILES notation. Records with an inconclusive call do not appear. Calls of active or inactive are those of the source. The call rests on the fitted dose curve; in most records, active means well fitted activation curve with a large enough effect; inconclusive means small, poorly fitted or top-dose-only effect; inactive means no such curve, though single readings can be large or run the other way.
On the % scale 0 is the no-effect control and ±100 the full control effect.

Chain of Rap guanine nucleotide exchange factor 4 (Homo sapiens) (Q8WZA2 whole entry, looked up): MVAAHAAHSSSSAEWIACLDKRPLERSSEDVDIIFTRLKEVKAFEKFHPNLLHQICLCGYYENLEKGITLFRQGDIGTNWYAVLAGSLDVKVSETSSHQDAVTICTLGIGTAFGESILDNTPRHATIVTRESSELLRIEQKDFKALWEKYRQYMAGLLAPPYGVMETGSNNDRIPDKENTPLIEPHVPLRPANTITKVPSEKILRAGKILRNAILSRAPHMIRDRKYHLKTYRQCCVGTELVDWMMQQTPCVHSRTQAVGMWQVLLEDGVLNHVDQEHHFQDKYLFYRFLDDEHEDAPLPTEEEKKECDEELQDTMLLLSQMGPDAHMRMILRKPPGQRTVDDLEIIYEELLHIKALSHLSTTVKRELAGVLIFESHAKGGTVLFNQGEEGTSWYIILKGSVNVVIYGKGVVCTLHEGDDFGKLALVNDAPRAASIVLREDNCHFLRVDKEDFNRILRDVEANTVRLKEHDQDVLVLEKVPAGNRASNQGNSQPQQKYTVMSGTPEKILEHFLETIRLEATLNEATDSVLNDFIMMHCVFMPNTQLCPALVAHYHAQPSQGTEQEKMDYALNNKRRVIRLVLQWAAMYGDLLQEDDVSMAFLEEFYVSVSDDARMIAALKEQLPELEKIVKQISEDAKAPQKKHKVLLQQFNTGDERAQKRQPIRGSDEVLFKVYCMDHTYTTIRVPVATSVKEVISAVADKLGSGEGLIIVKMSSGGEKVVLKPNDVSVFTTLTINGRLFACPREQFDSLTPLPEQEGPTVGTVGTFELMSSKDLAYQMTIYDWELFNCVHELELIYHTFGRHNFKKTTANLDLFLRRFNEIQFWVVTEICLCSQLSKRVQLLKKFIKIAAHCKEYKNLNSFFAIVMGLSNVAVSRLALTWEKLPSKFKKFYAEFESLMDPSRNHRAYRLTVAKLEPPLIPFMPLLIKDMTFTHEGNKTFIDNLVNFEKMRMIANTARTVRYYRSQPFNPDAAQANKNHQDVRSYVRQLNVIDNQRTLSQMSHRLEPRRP

This assay has as its target Rap guanine nucleotide exchange factor 4 (Homo sapiens) (UniProt Q8WZA2). Put plainly: Confirmatory qHTS for agonist of cAMP-regulated guanine nucleotide exchange factor 4 (EPAC2) (AID 1645884). Further: nearly all actives have a fitted effect of over 65% in size. Particulars: EPAC2 GEF activity, Rap1B-BODIPY-GDP fluorescence; series mostly up to 154 µM; activation: at the top concentration. A general note: In qHTS, concentration-response curves come from the screen itself.
Turning to `O=C(CSc1nccn1C1CCCC1)Nc1cc(C(F)(F)F)ccc1Cl`, the “activation” value was -5.28% [at 83.8 µM, percent relative to cAMP agonist control] (inactive).

In the case of `COc1cc(NC(=O)CCc2c(C)nc3c4c(C)cc(C)nc4nn3c2C)cc(OC)c1`, the “activation” value is 3.72% [at 83.8 µM, percent relative to cAMP agonist control] (inactive). To `COC(=O)c1ccccc1NC(=O)c1nn(-c2ccc(OC)cc2)c(=O)c2c1c1ccccc1n2C` belongs -18.7% [at 83.8 µM, percent relative to cAMP agonist control] (inactive); to `Cc1ccc(S(=O)(=O)CCC(=O)Nc2sccc2C#N)cc1`, 6.67% [at 17.1 µM, percent relative to cAMP agonist control] (inactive); to `COc1cnc(-c2ccccc2)c(-c2ccccc2)n1`, 7.78% [at 17.1 µM, percent relative to cAMP agonist control] (inactive). For `COc1ccc(C(=O)Nc2cccc(/C=C(/CCC(=O)O)c3nc4ccccc4s3)c2)cc1`, the “activation” value was -10.9% (inactive). With `O=C(Nc1nc2ccc(Cl)cc2s1)C1CCCO1` (stereo not drawn), the activation was 6.17% [at 17.1 µM, percent relative to cAMP agonist control] (inactive). To `O=C(c1ccco1)N(Cc1cccs1)c1ccc(F)cc1` belongs -8.39% [at 83.8 µM, percent relative to cAMP agonist control] (inactive); to `CCN1C(=O)/C(=C/c2ccc(OCc3ccc(C(=O)O)cc3)c(Cl)c2)NC1=S`, 12.4% (inactive). To `O=C(COC(=O)Cc1c(Cl)cccc1Cl)NCC1CCCO1` (stereo not drawn) belongs -17.4% (inactive); to `C/C(CC(=O)Nc1ccc(Cl)c(C(F)(F)F)c1)=N\NC(=O)c1cnccn1`, -14.1% (inactive). As to `O=C(O)C1CC(=O)N(c2ccc(OCc3c(F)cccc3Cl)cc2)C1` (stereo not drawn), the “activation” value was -1.68% (inactive).

In the case of `CC1Cc2nc(SCC(=O)N3CCCc4ccccc43)n(C)c(=O)c2S1` (stereo not drawn), the activation is -4.86% [at 17.1 µM, percent relative to cAMP agonist control] (inactive). Take `CC1CCC/C(=C\Nc2ccc(O)cc2)C1=O` (stereo not drawn): the activation was 6.29% [at 17.1 µM, percent relative to cAMP agonist control] (inactive). To `O=C1COc2ccc(C(=O)COC(=O)c3ccc([N+](=O)[O-])cc3Cl)cc2N1` belongs 9.45% (inactive); to `Cc1ccccc1NC1c2ccccc2C(=O)N1Cc1ccco1` (stereo not drawn), 2.58% [at 17.1 µM, percent relative to cAMP agonist control] (inactive).

In the case of `Cn1cccc1/C=C1\CCC/C(=C\c2cccn2C)C1=O`, the “activation” value was -119% (inactive). For the compound `COc1ccc2nc3oc(C(=O)Nc4cccc(C(F)(F)F)c4)cc3cc2c1`, the “activation” value is 0% [at 83.8 µM, percent relative to cAMP agonist control] (inactive). In the case of `COc1ccc(NC(=O)CCCSc2nc(-c3ccco3)cc(C(F)(F)F)n2)cc1`, the “activation” value was -23.7% [at 83.8 µM, percent relative to cAMP agonist control] (inactive). Take `CCc1cc2c(=O)c(-c3nc4ccccc4n3C)coc2c(CN2CCCCC2C)c1O` (stereo not drawn): the “activation” value is -4.46% (inactive). Next, `NC(=O)c1ccsc1NC(=O)CS(=O)(=O)c1ccc(F)cc1`: -1.01% (inactive); `CCOc1cnc(-c2c(-c3c(Cl)cccc3Cl)noc2C)o1`: 1.16% [at 17.1 µM, percent relative to cAMP agonist control] (inactive); `O=C(NCc1ccc(F)cc1)C(c1cccnc1)N(C(=O)c1csnn1)c1ccccc1` (stereo not drawn): -0.815% [at 17.1 µM, percent relative to cAMP agonist control] (inactive).

Take `COc1ccc(C2CC(c3ccccc3OC(C)=O)=NN2C(C)=O)cc1` (stereo not drawn): the “activation” value is 0% (inactive).

For the compound `Cc1cc(C)cc(OCCSc2nc(-c3ccc(C(C)(C)C)cc3)nc3cc(=O)[nH]n23)c1`, the “activation” value was -19.8% [at 83.8 µM, percent relative to cAMP agonist control] (inactive). To `COc1ccc(/C(N)=N/OC(=O)c2ccc(C)c([N+](=O)[O-])c2)cc1` belongs 8.03% [at 17.1 µM, percent relative to cAMP agonist control] (inactive); to `CCCCn1nnc(NC(=O)c2ccco2)n1`, 6.58% [at 17.1 µM, percent relative to cAMP agonist control] (inactive). Next, `CCCSc1nc(C)cc(C)c1S(=O)(=O)c1ccccc1C`: 2.1% (inactive). For `O=C(NCc1ccco1)c1sc(=S)n2c1[nH]c(=O)c1ccccc12`, the activation was 1.94% [at 17.1 µM, percent relative to cAMP agonist control] (inactive). Turning to `COc1cccc(OC)c1C(=O)NC(=S)NNC(=O)[C@H]1C[C@@H]1c1ccccc1`, the “activation” value was -10.3% (inactive).

`COc1ccc(CCNC2CC(=O)N(CCc3ccc(OC)c(OC)c3)C2=O)cc1` (stereo not drawn): the activation was 4.7% [at 17.1 µM, percent relative to cAMP agonist control] (inactive). `CSc1ccccc1C(=O)Nc1ccc(C)cc1C`: the activation is -2.17% [at 17.1 µM, percent relative to cAMP agonist control] (inactive).

As for `Cc1ccc(-n2nnnc2SCC(=O)NCC2(N3CCOCC3)CCCCC2)cc1`, the “activation” value is 13.9% (inactive).
